“And” between values parts separate entries of the source, which are not always exact repeats. Equal entries are not always repeated. Results filed as inconclusive are left out. The source made the active and inactive calls. Calls follow the shape of the dose curve; as a rule, active = well fitted cell-killing curve with a large enough effect; inconclusive = small, poorly fitted or top-dose-only effect; inactive = no such curve, though single readings can be large or run the other way.
Assay: qHTS of pediatric cancer cell lines to identify multiple opportunities for drug repurposing: Primary screen for Rh41 cells (AID 1347108); also: nearly all actives have a fitted effect of over 70% in size;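 as to activity change, negative = cytotoxic: luminescence drop marks cytotoxic hits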
Details: Rh41 rhabdomyosarcoma viability, CellTiter-Glo luminescence, 48 h; series mostly up to 46 µM; activity change, negative = cytotoxic: at the top concentration
Excerpt: Drug repurposing or repositioning has been offered as a strategy for drug development in oncology programs. This approach has special potential for childhood cancers and other rare or orphan diseases, where the expected return on new drug development has been a disincentive to pharmaceuticals. […] In this project we exploit the poly-pharmacology of drugs to discover new indications via phenotypic screening of a panel of 19 well-characterized cell lines derived from solid tumors seen in children and adolescents. The goal is to identify approved drugs with previously unrecognized anticancer properties that has the potential to reveal new mechanisms and biological processes involved in carcinogenesis or drug resistance. We employed a titration-based paradigm (quantitative high-throughput screening or qHTS), where all compounds were tested at multiple concentrations for their effect on cell viability. Concentration-response curves (CRCs) were derived directly from the primary screen, and both potency and efficacy values were used to identify compounds with robust bioactivity profiles. We screened the NIH Chemical Genomics Center (NCGC) Pharmaceutical Collection (NPC) and Mechanism Interrogation Plate (MIPE) small molecule collections of approved and investigational compounds against these cell lines; and measured metabolically active cells after 48 hours of compound treatment as a proxy for cell viability. […] Assay Submitter: Nathalia J. Martinez, National Center for Advancing Translational Sciences, National Institutes of Health, Rockville, MD, USA; email: natalia.martinez@nih.gov Shen, M et al. Quantitative high-throughput phenotypic screening of pediatric cancer cell lines identifies multiple opportunities for drug repurposing. Oncotarget 2017 Dec 19;9(4):4758-4772. PMID 29435139.
The cells were obtained from University of North Carolina (UNC), Pediatric Preclinical Testing Program (PPT), and Coriell Institute (CI). qHTS cell viability assay: Cells were assayed in growth media at a density of 500-1,000 cells/well. Five microliters of cells were dispensed into 1,536-well, white, solid-bottom, TC-treated plates (Greiner Bio One) using a multidrop dispenser and incubated at 37 degrees C, 5% CO2, under a humidified atmosphere for 5 hours. Twenty-three nanoliters of compounds and controls (neutral control DMSO or positive control bortezomib at final concentration of 2.3 µM) were subsequently transferred by Kalypsys pintool. For primary screens, the MIPE collection was tested at 11-point dilutions (final concentrations range from 0.78 nM to 46 µM) and the NPC collection at 8-point dilutions (final concentrations range from 0.59 nM to 46 µM). Compounds tested in follow-up screens were assayed at 11-point dilutions. Cells were incubated for 48 hours, followed by addition of 3 µL of CellTiter-Glo (Promega). After a 15 min incubation at room temperature, samples were analyzed for luminescence intensity using a ViewLux High-throughput CCD imager equipped with clear filters.
Potency is read from the fitted curve at half-maximal effect.

Row | SMILES | activity change, negative = cytotoxic | Potency
1 | CC(C)NCC(O)COc1cccc2[nH]ccc12 (stereo not given) | -4.91% (inactive) | 
2 | Cn1cc(C=C2C(=O)Nc3cccnc32)c2ccccc21 | -2.73% (inactive) | 
3 | CCC(=O)O[C@]1(C(=O)CO)CC[C@H]2[C@@H]3CCC4=CC(=O)CC[C@]4(C)[C@@H]3CC[C@@]21C | 24.3% (inactive) | 
4 | CCN(CC)CCOC(=O)c1ccc(N)cc1 | 32.2% (inactive) | 
5 | COc1ccc2c3c1OC1C[C@@H](O)C=C[C@@]31CCN(C)C2 (stereo not given in full) | 20% (inactive) | 
6 | C[C@]12CC[C@@H]3c4ccc(O)cc4CC[C@H]3[C@H]1C[C@@H](O)[C@H]2O | 18.5% (inactive) | 
7 | Cc1c[nH]c(C=C2C(=O)Nc3ccccc32)c1CCC(=O)O | -10.5% (inactive) | 
8 | Cc1[nH]c(C=C2C(=O)Nc3ccc(S(=O)(=O)Cc4c(Cl)cccc4Cl)cc32)c(C)c1C(=O)N1CCC[C@H]1CN1CCCC1 |  | 18.7 µM (active)
9 | COc1cc(Nc2ncc(F)c(Nc3ccc4c(n3)NC(=O)C(C)(C)O4)n2)cc(OC)c1OC |  | 2.35 µM (active)
10 | CO[C@@H](C(=O)N1Cc2[nH]nc(NC(=O)c3ccc(N4CCN(C)CC4)cc3)c2C1)c1ccccc1 |  | 0.469 µM (active)
11 | CC[C@H]1OC(=O)[C@H](C)[C@@H](O[C@H]2C[C@@](C)(OC)[C@@H](O)[C@H](C)O2)[C@H](C)[C@@H](O[C@@H]2O[C@H](C)C[C@H](N(C)C)[C@@H]2O)[C@](C)(O)C[C@@H](C)CN(C)[C@H](C)[C@@H](O)[C@]1(C)O | 16.6% (inactive) | 
12 | O=C1NC(=O)C(=Cc2ccc3c(c2)OC(F)(F)O3)S1 | 1.36% (inactive) | 
13 | CC(=O)O[C@]1(C(C)=O)CC[C@H]2[C@@H]3C=C(Cl)C4=CC(=O)[C@@H]5C[C@@H]5[C@]4(C)[C@H]3CC[C@@]21C |  | 18.8 µM (active)
14 | CC(=O)N[C@@H](CS)C(=O)O | 27.7% (inactive) | 
15 | CON=C(C(=O)N[C@@H]1C(=O)N2C(C(=O)OCOC(=O)C(C)(C)C)=C(C=Cc3scnc3C)CS[C@H]12)c1csc(N)n1 | 21.3% (inactive) | 
16 | CCN(CC)CCNC(=O)c1ccc(N)cc1 | 22.5% (inactive) | 
17 | c1cc(-c2sc(-c3ccncc3)c(-c3ccncc3)c2-c2ccncc2)ccn1 | 14.9% (inactive) | 
18 | CC(C)C[C@H](CC(=O)O)C(=O)N[C@@H](Cc1c[nH]c2ccccc12)C(=O)N[C@@H](C)c1ccccc1 | 6.16% (inactive) | 
19 | CO[C@H]1C=CO[C@@]2(C)Oc3c(C)c(O)c4c(O)c(c5c(c4c3C2=O)NC2(CCN(CC(C)C)CC2)N=5)=NC(=O)C(C)=CC=C[C@H](C)[C@H](O)[C@@H](C)[C@@H](O)[C@@H](C)[C@H](OC(C)=O)[C@H]1C | -10.6% (inactive) | 
20 | CC(=O)c1ccc(S(=O)(=O)NC(=O)NC2CCCCC2)cc1 | 26.8% (inactive) | 

Row | SMILES | activity change, negative = cytotoxic | Potency
21 | NC(=O)c1cccc2[nH]c(-c3ccc([C@H]4CCCN4)cc3F)nc12 | 9.07% (inactive) | 
22 | O=C(CCCCCCC(=O)Nc1ccccc1)NO |  | 3.35 µM (active) and 5.9 µM (active)
23 | CCn1cc(C(=O)O)c(=O)c2ccc(C)nc21 |  | inactive
24 | Cc1nc(N)sc1-c1ccnc(Nc2ccc(N3CCOCC3)cc2)n1 |  | 18.7 µM (active)
25 | COc1ccc2c(Oc3ccc(NC(=O)c4c(C)n(CC(C)(C)O)n(-c5ccccc5)c4=O)nc3)ccnc2c1 | -1.68% (inactive) | 
26 | CO[C@H]1C(=O)[C@]2(C)[C@@H](OC)C[C@H]3OC[C@@]3(OC(C)=O)[C@H]2[C@H](OC(=O)c2ccccc2)[C@]2(O)C[C@H](OC(=O)[C@H](O)[C@@H](NC(=O)OC(C)(C)C)c3ccccc3)C(C)=C1C2(C)C |  | 0.001 µM (active)
27 | COc1ccc(C2CC(c3ccccc3)=NN2c2ccc(S(N)(=O)=O)cc2)cc1 (stereo not given) | -0.349% (inactive) | 
28 | O=c1[nH]cnc2c1ncn2[C@H]1CC[C@@H](CO)O1 | 32.6% (inactive) | 
29 | COC1CCC(N(C(=O)C2CCC(C)CC2)c2cc(C3=CCCCC3)sc2C(=O)O)CC1 (stereo not given) | 4.3% (inactive) | 
30 | C[C@H](NC(=O)c1sccc1OCc1ccc(Cl)cc1)c1ccccc1 |  | 16.6 µM (active)
31 | COC[C@@H](c1ccc(C(F)(F)F)cc1)N1CCN(C2(C)CCN(C(=O)c3c(C)ncnc3C)CC2)C[C@H]1C | 3.21% (inactive) | 
32 | O=c1c(-c2ccc(O)cc2)coc2cc(OC3O[C@H](CO)[C@H](O)[C@H](O)[C@H]3O)cc(O)c12 (stereo not given in full) |  | 8.33 µM (active)
33 | NC[C@@H]1O[C@@H](O[C@H]2[C@@H](O)[C@H](O[C@@H]3[C@@H](O)[C@@H](N)C[C@H](N)[C@H]3O[C@H]3O[C@H](CN)[C@@H](O)[C@@H](O)[C@H]3N)O[C@H]2CO)[C@H](N)[C@@H](O)[C@@H]1O | 24.3% (inactive) | 
34 | CC(C)(C)C(=O)Oc1ccc2c(c1)nc(NC(=O)c1cccc([N+](=O)[O-])c1)n2CCCO | -11.8% (inactive) | 
35 | COc1cccc(-c2cc(=O)c3ccccc3o2)c1N | -15.9% (inactive) | 
36 | N[C@H](CSC(c1ccccc1)(c1ccccc1)c1ccccc1)C(=O)O | -10.6% (inactive) | 
37 | CN(C)CCC=C1c2ccccc2COc2ccc(CC(=O)O)cc21 | 2.73% (inactive) | 
38 | CC1=C(/C=C/C(C)=C/C=C/C(C)=C/C(=O)Nc2ccc(O)cc2)C(C)(C)CCC1 |  | 9.44 µM (active)
39 | NS(=O)(=O)c1cccc2c1C(=O)c1cccc(O)c1C2=O |  | 0.935 µM (active)
40 | O=c1c(-c2ccc(O)cc2)coc2cc(O[C@@H]3O[C@H](CO)[C@H](O)[C@H](O)[C@H]3O)ccc12 | 20.8% (inactive) | 

From PubChem BioAssay (NCATS)
